The target in test [1] is Retinoic acid receptor RXR-alpha (Homo sapiens) (UniProt P19793). The experiment in a line: ATG_RXRa_TRANS: Attagene TRANS-FACTORIAL HepG2 Assay for human Retinoid X Receptor alpha (RXRa) (AID 2283012; active = hit-call score of the fitted dose curve at least 0.9, where 1 is the maximum). The method in brief: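 Read-out: fluorescent reporter-transcript fragments quantified by capillary electrophoresis after RT-PCR. Transiently transfected HepG2 cells carrying GAL4-UAS reporters and NR-GAL4 chimeras were exposed to chemical for 24 h; activity scored as increase over DMSO.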

Test [2] has as its target human Retinoid X Receptor beta (RXRb), RXRB (gene 6257) (UniProt P28702). The experiment in a line: ATG_RXRb_TRANS: Attagene TRANS-FACTORIAL HepG2 Assay for human Retinoid X Receptor beta (RXRb) (AID 2283013; active = hit-call score of the fitted dose curve at least 0.9, where 1 is the maximum). Summed up:
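Read-out: reporter mRNA induction via RT-PCR plus capillary electrophoresis fluorescence, analysed as signal increase relative to DMSO. Cells were human HepG2, transiently transfected with GAL4-UAS reporter constructs and chimeric receptor-Gal4 fusions, dosed for 24 h.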

The target in test [3] is human Thyroid Receptor alpha (THRa1), THRA (gene 7067) (UniProt P10827). Description: ATG_THRa1_TRANS: Attagene TRANS-FACTORIAL HepG2 Assay for human Thyroid Receptor alpha (THRa1) (AID 2283014; active = hit-call score of the fitted dose curve at least 0.9, where 1 is the maximum). The method in brief:
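HepG2 cells transiently transfected with chimeric NR-Gal4 and GAL4-UAS reporter units, dosed 24 h. Reporter mRNA quantified by RT-PCR, fluorescent labeling, HpaI digestion and capillary electrophoresis; gain-of-signal fit versus DMSO.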

Read-out in test [4]: E-selectin (Homo sapiens) (UniProt P16581)
The experiment in a line: BSK_3C_Eselectin: BioMAP Diversity Plus: 3C Assay for Eselectin Biomarker Activity (AID 2283015).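 As to outcome: cell surface E-selectin protein quantified by ELISA 24 h after dosing.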 As to conditions: primary human endothelial cells (HUVEC); actives raise or lower the signal. Summed up: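 Primary human umbilical vein endothelial cells (3C system), read 24 h after compound addition; E-selectin measured by ELISA. Bidirectional curve fitting against DMSO baseline; cytotoxicity by parallel SRB total-protein staining.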

Read-out in test [5]: Interleukin-1 alpha (IL1a), IL1A (gene 3552)
The experiment in a line: BSK_BE3C_IL1a: BioMAP Diversity Plus: BE3C Assay for Interleukin-1 alpha (IL1a) Biomarker Activity (AID 2283016). As to conditions: primary human bronchial epithelial cells; actives raise or lower the signal. Summed up:
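ELISA read-out of IL-1a from human lung bronchial epithelial primary cells, 24 h post-dose. Gain or loss of signal fitted relative to DMSO negative control.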

Read-out in test [6]: Monocyte Chemoattractant Protein-1 (MCP1), CCL2 (gene 6347)
Description: BSK_4H_MCP1: BioMAP Diversity Plus: 4H Assay for Monocyte Chemoattractant Protein-1 (MCP1) Biomarker Activity (AID 2283018). Particulars: primary human endothelial cells (HUVEC); actives raise or lower the signal. The method in brief:
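HUVEC primary cells, 24 h post-dose, MCP-1 by ELISA. Gain or loss of signal fitted bidirectionally vs DMSO baseline. Cytotoxicity: SRB stain (0.1% after 10% TCA fixation), read 560 nm, parallel cultures.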

Read-out in test [7]: Interleukin-8 (IL8), CXCL8 (gene 3576)
Description: BSK_3C_IL8: BioMAP Diversity Plus: 3C Assay for Interleukin-8 (IL8) Biomarker Activity (AID 2283020). Particulars: primary human endothelial cells (HUVEC); actives raise or lower the signal. The method in brief: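 HUVEC, 3C stimulation; 24 h compound exposure; IL-8 read by ELISA; gain or loss of signal fitted relative to DMSO control.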

Read-out in test [8]: Monokine induced gamma interferon (MIG), CXCL9 (gene 4283)
The experiment in a line: BSK_3C_MIG: BioMAP Diversity Plus: 3C Assay for Monokine induced gamma interferon (MIG) Biomarker Activity (AID 2283021).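 As to AC50: MIG protein level measured by immunoassay in the treated endothelial cultures.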 Particulars: primary human endothelial cells (HUVEC); actives raise or lower the signal. The method in brief: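 HUVEC, 3C system; 24 h chemical exposure; MIG by ELISA; bidirectional fit vs DMSO baseline.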

The target in test [9] is human Vitamin D Receptor (VDR), VDR (gene 7421) (UniProt P11473). Description: ATG_VDR_TRANS: Attagene TRANS-FACTORIAL HepG2 Assay for human Vitamin D Receptor (VDR) (AID 2283022; active = hit-call score of the fitted dose curve at least 0.9, where 1 is the maximum). Summed up: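 HepG2 cells were transiently transfected with GAL4-UAS reporter units and a chimeric VDR-Gal4 construct, then dosed for 24 hours. Reporter mRNA was quantified by RT-PCR, fluorescent labeling, HpaI digestion and capillary electrophoresis; gain of signal analysed vs DMSO.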

The nature of test [10]: BSK_3C_SRB: Viability Assessment in the BioMAP Diversity Plus: 3C Assay (AID 2283023).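 Also: fitted both ways against DMSO so a hit may be signal rise or drop.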 Particulars: primary human endothelial cells (HUVEC). Summed up:
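Human umbilical vein endothelial cells in the 3C system, treated 24 h. Total protein measured by 0.1% sulforhodamine B staining after 10% TCA fixation, read at 560 nm; bidirectional fit versus DMSO.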

Read-out in test [11]: Matrix Metallopeptidase 1 (MMP1), MMP1 (gene 4312)
Description: BSK_BE3C_MMP1: BioMAP Diversity Plus: BE3C Assay for Matrix Metallopeptidase 1 (MMP1) Biomarker Activity (AID 2283024). Particulars: primary human bronchial epithelial cells; actives raise or lower the signal. The method in brief: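 ELISA read-out of MMP1 in human lung bronchial epithelial primary cultures, 24 h post-dose; bidirectional curve fit vs DMSO baseline, gain or loss of signal scored.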

Test [12] can be described thus: BSK_3C_Vis: BioMAP Diversity Plus: 3C Assay for Morphology Visualization (AID 2283025).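 Also: fitted both ways so gain or loss versus DMSO counts.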 As to conditions: primary human endothelial cells (HUVEC). The method in brief: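 HUVEC, 3C system; light microscopy of morphology at 24 h post-dose. Bidirectional fit vs DMSO baseline. Secondary readout, background-control function.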
Read-out in test [13]: Pselectin, SELP (gene 6403)
Description: BSK_4H_Pselectin: BioMAP Diversity Plus: 4H Assay for Pselectin Biomarker Activity (AID 2283026). Particulars: primary human endothelial cells (HUVEC); actives raise or lower the signal. Summed up: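 HUVEC, 24 h chemical exposure; P-selectin read by ELISA. Bidirectional curve fit vs DMSO baseline; gain or loss of signal scored.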

Test [14] in a line: BSK_4H_SRB: Viability Assessment in the BioMAP Diversity Plus: 4H Assay (AID 2283027).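 Also: cells exposed to compound for 24 h before staining.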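 As to AC50: curves fitted both ways versus DMSO so AC50 may be loss or gain.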 As to conditions: primary human endothelial cells (HUVEC). Summed up: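 Cytotoxicity readout: sulforhodamine B (0.1%) staining of total protein after 10% TCA fixation, measured at 560 nm in human umbilical vein endothelium at 24 h. DMSO set the baseline; fitting was bidirectional.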
Test [15] can be described thus: BSK_BE3C_SRB: Viability Assessment in the BioMAP Diversity Plus: BE3C Assay (AID 2283028).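 As to AC50: fitted both ways so AC50 may mark signal gain or loss versus DMSO.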 Particulars: primary human bronchial epithelial cells. Summed up: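 Human bronchial epithelial primary cells in confluent culture, 24 h after chemical dosing; total protein by 0.1% SRB staining after 10% TCA fixation, read at 560 nm. Bidirectional fitting versus DMSO baseline.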

Read-out in test [16]: Thrombomodulin, THBD (gene 7056)
Description: BSK_3C_Thrombomodulin: BioMAP Diversity Plus: 3C Assay for Thrombomodulin Biomarker Activity (AID 2283029). As to conditions: primary human endothelial cells (HUVEC); actives raise or lower the signal. The method in brief:
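HUVEC, 3C conditions; compound 24 h; thrombomodulin by ELISA; bidirectional curve fit vs DMSO baseline; parallel SRB total-protein staining for cytotoxicity.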

Read-out in test [17]: Urokinase-type plasminogen activator receptor (uPAR), PLAUR (gene 5329)
Description: BSK_4H_uPAR: BioMAP Diversity Plus: 4H Assay for Urokinase-type plasminogen activator receptor (uPAR) Biomarker Activity (AID 2283030). Particulars: primary human endothelial cells (HUVEC); actives raise or lower the signal. The method in brief:
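Human umbilical vein endothelial cells in the 4H system, 24 h after chemical dosing. Cell-surface uPAR measured by ELISA, fitted in both directions versus DMSO; cytotoxicity checked by SRB total protein in parallel cultures.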

Read-out in test [18]: Human Leukocyte Antigen - DR isotype (HLADR), HLA-DRA (gene 3122)
Description: BSK_3C_HLADR: BioMAP Diversity Plus: 3C Assay for Human Leukocyte Antigen - DR isotype (HLADR) Biomarker Activity (AID 2283019). Particulars: primary human endothelial cells (HUVEC); actives raise or lower the signal. Summed up:
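HUVEC monoculture, HLA-DR measured by ELISA 24 h after chemical dosing. Fitted bidirectionally against DMSO baseline; parallel SRB staining assessed cytotoxicity, with 3C proliferation read by SRB at 48 h.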

Results filed as inconclusive are left out. Activity calls are given as the source filed them. The calls were made as follows, unless noted: active = hit-call score of the fitted dose curve at least 0.9, where 1 is the maximum; inactive = score below 0.9.

human Vitamin D Receptor (VDR), VDR (gene 7421), sequence (P11473 whole entry, looked up, the tested form may be a part): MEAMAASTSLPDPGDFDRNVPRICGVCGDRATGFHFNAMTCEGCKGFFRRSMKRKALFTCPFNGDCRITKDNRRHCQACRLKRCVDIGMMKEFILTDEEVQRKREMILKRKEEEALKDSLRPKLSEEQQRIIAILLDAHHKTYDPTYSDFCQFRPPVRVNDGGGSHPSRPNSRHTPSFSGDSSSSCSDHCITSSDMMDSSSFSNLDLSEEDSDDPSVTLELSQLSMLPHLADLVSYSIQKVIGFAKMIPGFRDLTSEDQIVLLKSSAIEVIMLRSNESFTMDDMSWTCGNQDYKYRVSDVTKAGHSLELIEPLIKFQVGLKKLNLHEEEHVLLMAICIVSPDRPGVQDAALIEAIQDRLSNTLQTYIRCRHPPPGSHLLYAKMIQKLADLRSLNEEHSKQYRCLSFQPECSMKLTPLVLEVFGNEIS
human Thyroid Receptor alpha (THRa1), THRA (gene 7067), sequence (P10827 whole entry, looked up, the tested form may be a part): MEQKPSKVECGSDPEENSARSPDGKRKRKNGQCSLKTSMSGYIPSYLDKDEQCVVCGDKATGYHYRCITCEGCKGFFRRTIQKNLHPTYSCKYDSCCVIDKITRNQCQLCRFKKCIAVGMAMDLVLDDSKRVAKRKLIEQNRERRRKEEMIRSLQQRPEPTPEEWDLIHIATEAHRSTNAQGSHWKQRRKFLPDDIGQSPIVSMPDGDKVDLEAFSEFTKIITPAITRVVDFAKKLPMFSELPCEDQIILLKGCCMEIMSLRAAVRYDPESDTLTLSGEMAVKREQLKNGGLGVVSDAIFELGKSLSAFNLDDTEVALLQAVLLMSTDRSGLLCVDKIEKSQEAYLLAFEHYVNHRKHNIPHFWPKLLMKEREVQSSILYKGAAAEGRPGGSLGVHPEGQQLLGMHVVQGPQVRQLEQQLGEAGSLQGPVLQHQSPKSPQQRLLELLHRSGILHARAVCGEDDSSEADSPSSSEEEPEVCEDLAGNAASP
human Retinoid X Receptor beta (RXRb), RXRB (gene 6257), sequence (P28702 whole entry, looked up, the tested form may be a part): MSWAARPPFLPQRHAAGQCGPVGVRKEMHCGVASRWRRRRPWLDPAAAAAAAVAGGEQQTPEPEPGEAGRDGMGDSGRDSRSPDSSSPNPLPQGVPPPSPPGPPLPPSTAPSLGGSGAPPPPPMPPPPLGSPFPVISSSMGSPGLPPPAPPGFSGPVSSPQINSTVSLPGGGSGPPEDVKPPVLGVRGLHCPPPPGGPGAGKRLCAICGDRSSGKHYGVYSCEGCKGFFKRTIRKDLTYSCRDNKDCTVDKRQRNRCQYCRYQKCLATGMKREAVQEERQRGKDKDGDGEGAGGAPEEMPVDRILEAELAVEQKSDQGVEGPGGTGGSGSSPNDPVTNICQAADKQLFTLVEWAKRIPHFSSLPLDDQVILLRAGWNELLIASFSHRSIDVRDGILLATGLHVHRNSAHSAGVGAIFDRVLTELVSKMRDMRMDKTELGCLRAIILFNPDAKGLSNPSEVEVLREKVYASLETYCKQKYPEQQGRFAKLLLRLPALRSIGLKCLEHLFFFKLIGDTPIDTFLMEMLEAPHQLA
Retinoic acid receptor RXR-alpha (Homo sapiens), sequence (P19793 whole entry, looked up, the tested form may be a part): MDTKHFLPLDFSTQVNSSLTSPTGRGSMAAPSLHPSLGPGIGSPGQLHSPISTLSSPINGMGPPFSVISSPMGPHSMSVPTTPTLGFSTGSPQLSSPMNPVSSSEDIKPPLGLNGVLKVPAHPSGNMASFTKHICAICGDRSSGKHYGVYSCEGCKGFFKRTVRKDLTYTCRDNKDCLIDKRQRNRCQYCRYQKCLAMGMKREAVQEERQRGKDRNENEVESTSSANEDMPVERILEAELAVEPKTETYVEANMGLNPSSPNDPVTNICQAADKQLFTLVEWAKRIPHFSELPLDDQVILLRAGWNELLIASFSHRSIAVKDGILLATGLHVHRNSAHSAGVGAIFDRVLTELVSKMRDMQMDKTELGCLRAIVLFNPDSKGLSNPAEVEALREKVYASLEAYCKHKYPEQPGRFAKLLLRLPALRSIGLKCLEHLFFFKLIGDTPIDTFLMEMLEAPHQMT
E-selectin (Homo sapiens), sequence (P16581 whole entry, looked up): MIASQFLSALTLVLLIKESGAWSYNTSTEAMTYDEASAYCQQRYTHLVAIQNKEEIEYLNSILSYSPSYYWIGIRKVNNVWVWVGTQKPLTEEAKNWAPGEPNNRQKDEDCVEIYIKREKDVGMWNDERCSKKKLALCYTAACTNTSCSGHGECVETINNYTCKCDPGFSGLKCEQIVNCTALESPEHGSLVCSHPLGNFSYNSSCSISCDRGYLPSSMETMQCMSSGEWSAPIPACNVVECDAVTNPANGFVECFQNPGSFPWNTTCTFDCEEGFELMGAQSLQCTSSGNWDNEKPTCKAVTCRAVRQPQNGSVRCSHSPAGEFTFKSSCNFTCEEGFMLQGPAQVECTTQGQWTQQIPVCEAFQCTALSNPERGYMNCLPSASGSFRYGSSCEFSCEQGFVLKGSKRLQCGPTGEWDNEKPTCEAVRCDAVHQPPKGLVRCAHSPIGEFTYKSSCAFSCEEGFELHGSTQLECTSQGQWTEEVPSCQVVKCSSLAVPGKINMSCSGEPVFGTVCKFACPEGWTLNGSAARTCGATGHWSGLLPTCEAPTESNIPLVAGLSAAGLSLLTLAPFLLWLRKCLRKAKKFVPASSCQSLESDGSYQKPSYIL

In general, AC50 refers to the midpoint of the concentration-response curve, whichever way the signal moves. `[Cl][Sn]([c]1ccccc1)([c]1ccccc1)[c]1ccccc1`: the half-maximal activity concentration (AC50) in test [1] was 233 nM (active); in test [2], 0.965 nM (active); in test [4], 154 nM (active); in test [5], 126 nM (active); in [6] it was 66 nM (active); in [7] it was 298 nM (active). Moreover, the concentration at half-maximal activity (AC50) in test [8] was 436 nM (active); in test [10], 188 nM (active); in [11], 360 nM (active); in [12] it was 176 nM (active); in test [13], 64.1 nM (active); in [14], 192 nM (active). Also, the results for the AC50 in test [15], in test [16] and in test [17] were 146 nM (active), 5000 nM (active) and 205 nM (active), respectively. Also, the compound was called inactive in test [3] and in test [9].
In the case of `O=C1c2ccccc2C(=O)C1C(=O)C(c1ccccc1)c1ccc(Cl)cc1` (stereo unspecified), the outcome in test [1], in test [2] and in test [9] was inactive. Moreover, the AC50 in [3] is 7690 nM (active).
For `N#Cc1ccncc1`, the compound was called inactive in test [1], in test [2], in test [3] and in test [9].
With `O=CCCl`, the result in [1], in test [2], in test [3] and in [9] was inactive.
Consider `CN(N=O)c1ccc([N+](=O)[O-])cc1`, for which the outcome in [1], in [2] and in test [9] was inactive.
Regarding `O=S1OC[C@@H]2[C@H](CO1)[C@]1(Cl)C(Cl)=C(Cl)[C@@]2(Cl)C1(Cl)Cl` (stereo partly specified), the compound was classed as inactive in test [1], in test [2], in [3] and in [9].
For the compound `c1ccc(-c2cccc(-c3ccccc3)c2)cc1`, the result in test [1], in test [8], in [15], in [16] and in test [17] was inactive. For the same compound, the AC50 in [2] was 7980 nM (active); in [4], 11400 nM (active); in test [5], 11600 nM (active); in test [6], 5910 nM (active); in test [18] it was 9900 nM (active); in [7] it was 7450 nM (active). Moreover, the AC50 in test [10] is 10700 nM (active); in test [11], 136 nM (active); in test [12], 13000 nM (active); in [13], 12400 nM (active); in [14], 20000 nM (active).
In the case of `OCC(c1ccc(Cl)cc1)c1ccc(Cl)cc1`, the outcome in test [1], in [2] and in test [3] was inactive.
On to `c1cc[c]([Sb]([c]2ccccc2)[c]2ccccc2)cc1`, for which the result in [1], in test [3] and in [9] was inactive. Besides, in test [2], the half-maximal activity concentration (AC50) is 4360 nM (active).
On to `O=[N+]([O-])c1ccc(Nc2ccccc2)cc1`, for which the outcome in test [1], in test [3], in test [4], in [5], in [7] and in [8] was inactive. The call in test [9], in test [10], in [11], in [12], in [13] and in test [14] was inactive. In addition, the outcome in [15], in test [16] and in [17] was inactive. For the same compound, the AC50 is 12100 nM (active) in test [2] and 20000 nM (active) in test [6].
